# Data reported in patent US20240035010, “COMPOSITIONS COMPRISING A VARIANT POLYPEPTIDE AND USES THEREOF” (Arbor Biotechnologies, Inc., published 2024).
# T1: variant nuclease E154G/L38G/K221G combination (P14R, D32R, I61R, E311R, E154G, L38G, K221G)
# T1 chain: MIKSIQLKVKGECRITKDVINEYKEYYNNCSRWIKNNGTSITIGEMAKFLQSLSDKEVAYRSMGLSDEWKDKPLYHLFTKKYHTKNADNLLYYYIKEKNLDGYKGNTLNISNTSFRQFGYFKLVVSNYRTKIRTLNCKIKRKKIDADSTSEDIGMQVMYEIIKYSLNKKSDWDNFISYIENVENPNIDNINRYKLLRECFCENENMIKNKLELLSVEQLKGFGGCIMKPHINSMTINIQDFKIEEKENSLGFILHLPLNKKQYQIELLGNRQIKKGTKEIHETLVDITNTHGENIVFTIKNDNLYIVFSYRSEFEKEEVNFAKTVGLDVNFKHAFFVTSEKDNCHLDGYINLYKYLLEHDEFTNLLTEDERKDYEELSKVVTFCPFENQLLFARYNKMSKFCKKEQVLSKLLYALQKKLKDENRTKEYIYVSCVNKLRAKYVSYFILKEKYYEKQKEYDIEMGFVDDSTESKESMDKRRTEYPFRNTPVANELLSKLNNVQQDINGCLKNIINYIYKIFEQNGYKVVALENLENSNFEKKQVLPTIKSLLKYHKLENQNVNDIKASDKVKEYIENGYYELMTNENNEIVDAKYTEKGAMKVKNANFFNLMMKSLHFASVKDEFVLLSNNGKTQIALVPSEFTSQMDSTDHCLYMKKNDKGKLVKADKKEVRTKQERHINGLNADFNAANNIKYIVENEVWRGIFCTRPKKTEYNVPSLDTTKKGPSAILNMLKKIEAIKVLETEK
# B1: EMX1 crRNA ; EMX1 target (ssRNA ; dsDNA)
# RNA: CUUGUUGUAUAUGUCCUUUUAUAGGUAUUAAACAACCCGCCGCUUCCUGAGCCAUC
# DNA 1: CCGCCGCTTCCTGAGCCATC
# DNA 2: GATGGCTCAGGAAGCGGCGG
# B2: VEGFA crRNA ; VEGFA target (ssRNA ; dsDNA)
# RNA: CUUGUUGUAUAUGUCCUUUUAUAGGUAUUAAACAACUCCAGACCACCAAUGGGCAC
# DNA 1: TCCAGACCACCAATGGGCAC
# DNA 2: GTGCCCATTGGTGGTCTGGA
# B3: AAVS1 crRNA ; AAVS1 target (ssRNA ; dsDNA)
# RNA: CUUGUUGUAUAUGUCCUUUUAUAGGUAUUAAACAACUGAGAAUGGUGCGUCCUAGG
# DNA 1: TGAGAATGGTGCGTCCTAGG
# DNA 2: CCTAGGACGCACCATTCTCA
# Key:
# Conditions in all cases: tags: pcDNA3.1 expression
# [1] = biological target: T1, variant nuclease E154G/L38G/K221G …; experiment: cell_activity; PAM 5'-ATTG-3'
# [2] = biological target: T1, variant nuclease E154G/L38G/K221G …; experiment: cell_activity; PAM 5'-TTTA-3'
# Method: (§1) Approximately 16 hours prior to transfection, 25,000 HEK293T cells in DMEM/10% FBS+Pen/Strep (D10 media) were plated into each well of a 96-well plate. On the day of transfection, the cells were 70-90% confluent. For each well to be transfected, a mixture of Lipofectamine 2000™ and Opti-MEM™ was prepared and incubated at room temperature for 5 minutes (Solution 1). After incubation, the Lipofectamine 2000™:Opti-MEM™ mixture was added to a separate mixture containing nuclease plasmid, RNA guide plasmid, and Opti-MEM™ (Solution 2). In the case of negative controls, the RNA guide plasmid was not included in Solution 2. Solutions 1 and 2 were mixed by pipetting up and down, then incubated at room temperature for 25 minutes. Following incubation, the Solution 1 and 2 mixture was added dropwise to each well of a 96-well plate containing the cells. Approximately 72 hours post transfection, cells were trypsinized by adding TrypLE™ to the center of each well and incubating at 37° C. for approximately 5 minutes. D10 media was then added to each well and mixed to resuspend cells. The resuspended cells were centrifuged at 500 g for 10 minutes to obtain a pellet, and the supernatant was discarded. […]
# (§2) The percentage of NGS reads containing indels (% indels) were calculated. […]
# [3] = biological target: T1, variant nuclease E154G/L38G/K221G …; experiment: cell_activity; PAM 5'-TTTG-3'
# Method: as §1, §2
binder,measurement,setting,value
B1,indel editing activity,[1],0.17 fold of WT
B2,indel activity,[2],0.06 fold of WT
B3,indel activity,[3],0.19 fold of WT
